Test results: the supplement of paper PMC10037445
In all, about 2,900 compounds were measured (“NF-kB SEAP reporter activity, fold change vs agonist alone”: median about 0.99, highest 2% from about 2.6 on). This excerpt belongs to a sample that is enriched for the highest values.

Tests used:
RAW-Dual [1] = assay: NF-kB SEAP reporter activity, fold change vs agonist alone; higher = enhanced NF-kB activity; conditions: library stock concentration (final ~1000-fold dilution): 10 mM, cytotoxicity flag (confluency mask): not cytotoxic
Procedure, shortened: (§1)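 Library stock was pin-tooled at 50 nL into 384-well plates of RAW-Dual macrophages (50,000 cells/well, DMEM), followed 1 h later by a PRR agonist, and the cells were kept at 37 °C, 5% CO2. Supernatant collected after 20 hours was read for IRF by QuantiLuc luminescence and for NF-κB by QuantiBlue absorbance at 620 nm. Reporter activity is fold change over agonist-alone wells, and a well counted as cytotoxic when its IncuCyte confluency was below 70% of agonist controls in both mask sets.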

RAW-Dual [2] = assay: NF-kB SEAP reporter activity, fold change vs agonist alone; cytotoxicity flag (confluency mask): not cytotoxic; higher = enhanced NF-kB activity
Procedure, shortened: as §1

[3] = agonist: ODN 1826 (TLR9) 0.5 ug/mL
[4] = agonist: Pam2CSK4 (TLR2/6) 0.1 ug/mL
[5] = agonist: Pam3CSK4 (TLR2/1) 0.1 ug/mL

SMILES	NF-kB SEAP reporter activity (RAW-Dual [1]; agonist: Imiquimod (TLR7) […])	NF-kB SEAP reporter activity (RAW-Dual [1]; agonist: MPLA (TLR4) […])	NF-kB SEAP reporter activity (RAW-Dual [2]; agonist: LPS (TLR4) 0.1 ug/mL)	NF-kB SEAP reporter activity (RAW-Dual [2]; [3])	NF-kB SEAP reporter activity (RAW-Dual [2]; [4])	NF-kB SEAP reporter activity (RAW-Dual [2]; [5])
Cc1csc(-c2nc[nH]c2-c2ccc3ncsc3c2)n1.Cl (library stock concentration (final ~1000-fold dilution): 10 mM)	–	–	2.26	1.18	1.24	1.47
Oc1ccc(-c2nc(-c3ccc(F)cc3)c(-c3ccncc3)[nH]2)cc1 (library stock concentration (final ~1000-fold dilution): 10 mM)	–	–	2.59	0.851	1.01	1.2
CC1(C)OCCn2c1nc1c(N3CCOCC3)nc(-c3cnc(N)nc3)nc12	1.02	1.07	–	–	–	–
CC1(C)OCCn2c1nc1c(N3CCOCC3)nc(-c3cnc(N)nc3)nc12 (library stock concentration (final ~1000-fold dilution): 10 mM)	–	–	1.42	0.768	0.464	0.544
Oc1cccc(-c2nc(N3CCOCC3)c3oc4ncccc4c3n2)c1	2.46	2.44	–	–	–	–
Oc1ccc(-c2nc(-c3ccc(F)cc3)c(-c3ccncc3)[nH]2)cc1	1.92	1.84	–	–	–	–
Nc1ccc(C(=O)Nc2cccc(-c3nc(N4CCOCC4)c4oc5ncccc5c4n3)c2)cn1	1.77	2.3	–	–	–	–
Nc1ccc(C(=O)Nc2cccc(-c3nc(N4CCOCC4)c4oc5ncccc5c4n3)c2)cn1 (library stock concentration (final ~1000-fold dilution): 10 mM)	–	–	2.62	0.304	0.638	0.805
CC(Oc1cc(-n2cnc3ccc(CN4CCN(C)CC4)cc32)sc1C(N)=O)c1ccccc1C(F)(F)F (configuration not stated) (library stock concentration (final ~1000-fold dilution): 10 mM)	–	–	1.15	0.967	0.97	0.799
N#C/C(C(=O)c1ccc(Cl)cc1Cl)=C1\NC(=O)c2ccccc2N1 (library stock concentration (final ~1000-fold dilution): 10 mM)	–	–	1.13	0.982	0.65	0.693
COc1ccc(C[C@@H]2c3cc(Oc4cc(C[C@@H]5c6cc(OC)c(OC)cc6CCN5C)ccc4O)c(OC)cc3CCN2C)cc1 (library stock concentration (final ~1000-fold dilution): 10 mM)	–	–	1.06	0.182	0.121	0.622
COc1ccc(C[C@@H]2c3cc(Oc4cc(C[C@@H]5c6cc(OC)c(OC)cc6CCN5C)ccc4O)c(OC)cc3CCN2C)cc1	0.915	1.09	–	–	–	–
CC1OC(OC2C(Oc3cc(O)c4c(c3)OC(c3ccc(O)cc3)CC4=O)OC(CO)C(O)C2O)C(O)C(O)C1O (configuration not stated)	0.993	1.05	–	–	–	–
Oc1cccc(-c2nc(N3CCOCC3)c3oc4ncccc4c3n2)c1 (library stock concentration (final ~1000-fold dilution): 10 mM)	–	–	4.71	0.369	0.849	1.34
N#Cc1cccc(-c2c[nH]c3ncnc(N4CCOCC4)c23)c1	1.01	0.873	–	–	–	–
Nc1ccc(-c2cccc(C(=O)Nc3cnc4nc(N5CCOCC5)oc4c3)n2)cn1 (library stock concentration (final ~1000-fold dilution): 10 mM)	–	–	1.43	1.01	0.911	1.33
N#Cc1cccc(-c2c[nH]c3ncnc(N4CCOCC4)c23)c1 (library stock concentration (final ~1000-fold dilution): 10 mM)	–	–	0.963	0.792	0.588	0.962
CCn1c(-c2nonc2N)nc2cnc(Oc3cccc(NC(=O)c4ccc(OCCN5CCOCC5)cc4)c3)cc21.Cl	1.48	1.41	–	–	–	–
Nc1ccc(-c2cccc(C(=O)Nc3cnc4nc(N5CCOCC5)oc4c3)n2)cn1	1.04	1.08	–	–	–	–
CC1OC(OC2C(Oc3cc(O)c4c(c3)OC(c3ccc(O)cc3)CC4=O)OC(CO)C(O)C2O)C(O)C(O)C1O (configuration not stated) (library stock concentration (final ~1000-fold dilution): 10 mM)	–	–	0.935	1.04	1.17	1.13
N#C/C(C(=O)c1ccc(Cl)cc1Cl)=C1\NC(=O)c2ccccc2N1	0.86	1.11	–	–	–	–
Cc1csc(-c2nc[nH]c2-c2ccc3ncsc3c2)n1.Cl	0.927	1.34	–	–	–	–
CCn1c(-c2nonc2N)nc2cnc(Oc3cccc(NC(=O)c4ccc(OCCN5CCOCC5)cc4)c3)cc21.Cl (library stock concentration (final ~1000-fold dilution): 10 mM)	–	–	1.31	0.288	1.12	1.56
CC(Oc1cc(-n2cnc3ccc(CN4CCN(C)CC4)cc32)sc1C(N)=O)c1ccccc1C(F)(F)F (configuration not stated)	0.909	0.993	–	–	–	–
